Screens (PubChem)
Shown are actives, neighbours in structure and some others; about 17% of the full set was active somewhere.
TDP1 block: blocks human tyrosyl-DNA phosphodiesterase 1. Q9NUW8. recombinant TDP1, AlphaScreen DNA substrate cleavage. Potency, µM (highest dose often 130 µM), inactives show top-dose activity change, negative = inhibition, hits mostly inhibitors. actives 0.28% (n = 350,000). AID 485290; also: % is scaled to controls: 0 for no effect and ±100 for the full control effect; nearly all actives have a fitted effect of over 40% in size
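Enzyme-compound mixtures sat 15 min at room temperature, followed by a 5 min reaction with 15 nM final substrate and 10 min with AlphaScreen beads. Recombinant human Tdp1 was used at 1 nM final.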
TDP1 cell noCPT: qHTS for Inhibitors of human tyrosyl-DNA phosphodiesterase 1 (TDP1): qHTS in cells in absence of CPT | DT40 Tdp1-/- hTDP1 cells, no CPT, ATP luminescence, 48 h | Potency, µM (top dose mostly 46.2 µM), for inactives: at the highest dose activity change, negative = growth inhibition, usual class: inhibitors | actives 15% (n = 420,000); also: % is scaled to controls: 0 for no effect and ±100 for the full control effect; nearly all actives have a fitted effect of over 55% in size
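Chicken DT40 Tdp1-/- cells complemented with human TDP1, screened without camptothecin (DMSO vehicle only), 400 cells/well. Compounds pin-transferred, cells incubated at 37 °C for at least 48 hr. Growth read as ATP-dependent luminescence (CellTiter-Glo, 30 min at RT).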
DT40 TDP1 CPT: growth inhibition of DT40 Tdp1-/-;hTDP1 cells with camptothecin (screen for TDP1 inhibitors). Potency, µM (titrated, usually from 46.2 µM), without a hit: at the highest dose activity change, negative = growth inhibition, actives largely listed as inhibitors. chicken DT40 Tdp1-/-;hTDP1 cells + 20 nM CPT, ATP luminescence, 48 h. actives 12% (n = 420,000); also: % is scaled to controls: 0 for no effect and ±100 for the full control effect; nearly all actives have a fitted effect of over 55% in size
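Chicken DT40 Tdp1-/- cells complemented with human TDP1, 400 cells/well, exposed to compounds plus 20 nM camptothecin for at least 48 h at 37 C; viability read as ATP content by CellTiter-Glo luminescence.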
ClpP mod: qHTS Assay for Activators of ClpP | AID 651965, 2013 | ATP-dependent Clp protease proteolytic subunit (Bacillus subtilis (strain 168)), P80244 | Potency, µM (top dose mostly 57.5 µM), for inactives: top-dose activity change, negative = active | actives 1.9% (n = 340,000) | purified B. subtilis ClpP, FRET peptide cleavage, 20 min; active = well fitted falling curve with a large enough effect; inconclusive = small, poorly fitted or top-dose-only effect; inactive = no such curve, though single readings can be large or run the other way; also: the source files actives as falling curves though it sought activators and does not explain the sign; nearly all actives have a fitted effect of over 65% in size
Target sequence (P80244 whole entry, looked up): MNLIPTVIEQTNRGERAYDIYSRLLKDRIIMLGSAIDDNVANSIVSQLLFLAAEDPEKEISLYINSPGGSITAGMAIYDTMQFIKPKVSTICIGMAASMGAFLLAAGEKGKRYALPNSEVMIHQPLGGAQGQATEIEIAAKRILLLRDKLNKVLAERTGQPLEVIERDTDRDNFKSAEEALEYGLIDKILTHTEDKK
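Buffer: 100 mM Tris/HCl pH8, 100 mM KCl, 0.05% low protease BSA, 2.5% glycerol, 0.01% Tween-20. ClpP 10 microg/mL final; 20 min RT; delta FRET normalized to ADEP and DMSO controls.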
Numbers without * were called inactive; ? = inconclusive; . = no result given; [ ] = another dose, or the depositor's remark. Unless noted, calls follow the shape of the dose curve; as a rule, active = well fitted curve in the direction sought with a large enough effect; inconclusive = small, poorly fitted or top-dose-only effect, or another doubt; inactive = no such curve, though single readings can be large; an effect the other way counts as inactive or inconclusive. Potency is read from the fitted curve at half-maximal effect.

SMILES | TDP1 block | TDP1 cell noCPT | DT40 TDP1 CPT | ClpP mod
CCc1nn2c(=O)c(S(=O)(=O)Nc3ccccc3)c(C)nc2s1 | . | -21.4% | -10.1% | .
O=C(Nc1cnns1)Oc1ccccc1 | . | -12.7% | -16.6% | 1.8%
Clc1cccc(Oc2ncc(CN3CCOCC3)s2)c1 | -2.0% | -26.7% | -3.7% | 0.6%
CC(=O)Oc1cccc(O)c1 | 6.8%[56.1 µM] | -24.0% | ? | .
CC(C)(C)C(=O)Nc1cc(S(=O)(=O)N2CCCCC2)ccc1N1CCCCC1 | 2.7% | 23.1µM* | 16.4µM* | .
O=C(COc1ccccc1-c1nc(-c2ccccc2)no1)Nc1ccc([N+](=O)[O-])cc1 | 8.6% | 2.0% | -13.3% | 1.0%
CCc1nn2c(=O)c(S(=O)(=O)Nc3ccc(C)c(C)c3)c(C)nc2s1 | 0.0% | 23.1µM* | ? | -2.5%
CC(Oc1ccccc1)C(=O)Nc1nc(-c2ccccn2)cs1 (centres undefined) | -4.2% | 3.26µM* | 3.66µM* | .
Cc1cc(C)n2nc(SC(C)C(=O)N3CCOCC3)nc2n1 (centres undefined) | 0.7% | -4.1% | 12.5% | ?
Oc1c(C(Nc2cccc(C(F)(F)F)c2)c2ccncc2)ccc2cccnc12 (centres undefined) | 5.1% | 18.4µM* | 16.4µM* | -19.3%
O=C(C1CCN(S(=O)(=O)Cc2ccccc2)CC1)N1CCN(c2cccc(Cl)c2)CC1 | 8.6% | ? | -16.1% | -0.1%
O=[N+]([O-])c1cc2c(cc1Br)-c1ccccc1C2 | . | 25.9µM* | -9.4% | 0.3%
CC(=O)Nc1nc2n(n1)C(c1ccc(Cl)cc1)C=C(C)N2 (centres undefined) | 0.0% | -9.6% | 3.4% | 3.16µM*
Cc1cc(C)nc(SCC(=O)Nc2sc3c(c2C#N)CCC(C)C3)n1 (centres undefined) | . | 14.6µM* | 20.6µM* | 2.3%
CC(=O)c1c(C)n(-c2ccc(C)cc2)c2ccc(OC(=O)COc3ccccc3)cc12 | . | 7.31µM* | 6.51µM* | 0.1%
CCS(=O)(=O)N1CCC(C(=O)Oc2ccc(C)c(C)c2)CC1 | . | 7.5% | -3.0% | -0.3%
O=C1c2ccccc2[C@@H]2C[C@@H](O)[C@H](Nc3cccc4ccccc34)CCN12 | 1.3%[56.1 µM] | 16.4µM* | ? | 4.7%
CC(C)CCNC(=O)Cn1c(-c2cccs2)cc2cc(F)ccc21 | 3.7% | -22.3% | -25.1% | 31.6µM*
Cc1cc(Cl)ccc1NC(=S)NCCC(c1ccccc1)c1ccccc1 | 3.1% | 15.8µM* | 15.8µM* | -1.3%
COc1ccccc1NC(=O)c1cnc(SCC(=O)N2CCOCC2)n(C)c1=O | -5.2% | ? | ? | -1.4%
CCCNC(=O)C1CC(c2ccc(C(F)(F)F)cc2)=NO1 (centres undefined) | 0.0% | 11.6µM* | 11.6µM* | -1.1%
O=C(NCC1(c2ccccc2)CCCC1)C(=O)NCC1(c2ccccc2)CCCC1 | 2.5% | -29.9% | -1.2% | 1.3%
Cc1nc2cncnc2n(Cc2ccccc2Cl)c1=O | . | -1.5% | -16.4% | .
Cc1ccc(NC2=C(NC(=O)c3ccccc3)C(=O)c3ccccc3C2=O)cc1Cl | 9.5% | 20.6µM* | 8.2µM* | -0.8%
CN(c1ccccc1)S(=O)(=O)c1cc(C(=O)N2CCN(c3ccccn3)CC2)ccc1Cl | 2.2% | 7.31µM* | 9.2µM* | -11.9%
SMILES | TDP1 block | TDP1 cell noCPT | DT40 TDP1 CPT | ClpP mod
CNC(=S)NN=C(C)CCCC(C)=NNC(=S)NC | . | 0.0206µM* | 0.164µM* | 6.0%
COC(=O)c1ccc(CSc2nc3ccccc3c(=O)n2-c2ccc(OC)c(OC)c2)o1 | -2.1% | ? | 16.4µM* | -5.4%
Cc1cc(Cl)ccc1NC(=S)NCc1ccc(S(N)(=O)=O)cc1 | 0.0% | -2.9% | ? | .
COC(=O)CN1C(=O)C2(C(C#N)=C(N)Oc3c2c(C)nn3-c2ccccc2)c2ccccc21 (centres undefined) | 2.4% | 20.6µM* | ? | -1.6%
CCOc1cc(C2C(C(=O)OC)=C(C)NC3=C2C(=O)c2ccccc23)c(Br)cc1OC (centres undefined) | . | ? | -30.0% | 0.4%
Cc1nc(SCC(=O)N2CCOCC2)c2c3c(sc2n1)CCC3 | 2.2% | ? | -3.5% | .
COc1ccccc1CNC(=O)COC(=O)Cn1cnc2c1c(=O)n(C)c(=O)n2C | . | -10.7% | -3.9% | 0.1%
Cc1cncn1CCc1nc2c3ccccc3nc(SCC(=O)Nc3cccc(Cl)c3)n2n1 | 13.2% | 7.31µM* | 18.4µM* | 1.4%
CCC(C(=O)NC(=O)NC(C)=O)c1ccccc1 (centres undefined) | . | -22.0% | -10.8% | .
Cc1ccc(Nc2nnc(-c3ccc(C)c(S(=O)(=O)N4CCOCC4)c3)c3ccccc23)c(C)c1 | -0.4%[12.3 µM] | 16.4µM* | ? | -29.8%
Cc1cccc(N(C)c2cc(C)nc3nc(C)nn23)c1 | 0.0% | ? | 16.4µM* | -1.7%
CC(C)(C)c1ccc(-c2noc(CCC(=O)NCc3ccco3)n2)cc1 | 1.3% | 25.9µM* | 18.4µM* | .
CCOC(=O)c1sc2nc(C)[nH]c(=S)c2c1C | 0.0% | 20.6µM* | ? | .
COc1ccc(C2CC(C(F)(F)F)n3nc(C(=O)O)cc3N2)cc1OC (centres undefined) | -7.1% | 4.6% | -10.9% | -4.5%
COC(=O)[C@]12CCCCC=C1N(Cc1ccco1)C(=O)[C@H](CC(=O)NCCCN1CCCC1=O)C2 | . | -0.9% | 4.5% | -4.3%
Cc1ccccc1C(=O)Nc1ccc2c(C#N)c3nc4ccccc4nc3n2c1 | 11.3% | 20.6µM* | 20.6µM* | -4.0%
Cc1nnsc1C(=O)Nc1ccc(S(=O)(=O)N2CCCC(C)C2)cc1 (centres undefined) | 1.8% | ? | ? | -0.5%
COc1ccc(C(=O)c2sc3nc(C)cc(-c4cccs4)c3c2N)cc1OC | -2.7% | 23.1µM* | ? | -0.8%
N#Cc1cccc(-c2cc(NCc3cccnc3)ncn2)c1 | . | -14.9% | -3.9% | .
Cc1ccc(-n2c(-c3ccc(Br)cc3)nc3c(cnn3-c3ccccc3)c2=O)cc1 | -14.5%[12.3 µM] | 20.6µM* | ? | ?
Cc1cc(C)cc(OCC(=O)Nc2nc(-c3ccccn3)cs2)c1 | -0.1% | ? | ? | .
COc1ncc2ncc(=O)n(Cc3ccc(F)cc3)c2n1 | . | -24.3% | -2.6% | .
Cc1cc(C(C)(C)C)oc1C(=O)N(CC(=O)NC1CCCC1)Cc1ccccc1 | 2.8% | 13µM* | 14.6µM* | -0.4%
